From PubChem BioAssay come the findings set out here.

This assay can be described thus: probe aDKK1 binding to arrayed compounds – biochemical, biotinylated probe, 635/667 nm fluorescence, primary screen (AID 1099).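 Further: score merges 667nm spot fluorescence with signal to noise across triplicate slides; reference of the scale not given here.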 The note with it: small-molecule microarray, higher = more signal.
`COC(=O)[C@@]1(Cc2ccccc2)[C@H]2c3cc(C(=O)N4CCCC4)[nH]c3C[C@H]2CN1C(=O)c1ccccc1` had a composite z-score of 0.865.

`O=C(O)[C@H](Cc1ccccc1)n1cc(-c2ccccn2)nn1` showed a composite z-score of -0.22.

On to `O=C1O[C@@H](c2ccccc2)[C@@H](c2ccccc2)N2[C@@H](c3ccccc3OCCO)[C@]3(C(=O)Nc4ccc(C#CCCO)cc43)[C@@H](C(=O)N3CCN(c4ncccn4)CC3)[C@H]12`, for which the composite z-score was -0.0415.

Turning to `COc1ccc([Si](C)(C)[C@@H]2[C@@H](CCO)O[C@]3(C(=O)N(Cc4cccc(N5C(=O)c6ccccc6Oc6ccccc65)c4)c4ccccc43)[C@H]2C)cc1`, the composite z-score came out at 0.0163.

Turning to `CN(C)CCCN1C(=O)[C@@]2(c3ccc([N+](=O)[O-])cc3)CC(=O)N(CC34CC5CC(CC(C5)C3)C4)[C@@H]2c2ccc(CO)cc21`, the composite z-score worked out at 1.83.

`C[C@]12C(=O)N(CCCCCCO)[C@@H]3C(=O)N(c4ccc(Cl)cc4)CC=CC31O[C@@H]1/C=C\CCCOC(=O)C12` (stereo not given in full) registered a composite z-score of -0.134.

Regarding `CC1CC/C=C\[C@H]2OC34C=CCN(c5ccc6ccccc6c5)C(=O)[C@H]3N(C(CO)C(C)C)C(=O)[C@@H]4C2C(=O)O1` (stereo not given in full), the composite z-score is -0.305.

For `O=C1O[C@@H](c2ccccc2)[C@@H](c2ccccc2)N2[C@@H](c3ccc(O)cc3)[C@]3(C(=O)Nc4ccc(C#CC5=CCCCC5)cc43)[C@@H](C(=O)N3CCN(c4ncccn4)CC3)[C@H]12`, the composite z-score was -0.446.

In turn, `C[C@H]1ON(c2ccc(C(=O)OC(C)(C)C)cc2)[C@@H](c2ccc(O)cc2)[C@@H]1C(=O)N1C(=O)OC[C@@H]1c1ccccc1` had a composite z-score of -0.0999.

`CCOC(=O)C[C@H]1[C@H](OC(=O)Cc2ccc3c(c2)OCO3)[C@@H](NC(=O)C2CCCCC2)c2cc(OCCCO)ccc2N1C(=O)c1ccc2ccccc2n1` gave a composite z-score of 0.034.

As to `CN1C(=O)C2C=CC(C(O)c3c(F)cccc3Cl)N(Nc3ccccc3)C2C1=O` (stereo not given), the composite z-score was 0.308.

As for `COCCCNC(=O)[C@]1(Cc2ccccc2CN=[N+]=[N-])N=C(c2ccc(OCCCO)cc2)O[C@@H]1c1ccccc1`, the composite z-score came out at 0.383.

In turn, `[N-]=[N+]=NCc1ccccc1C[C@@]1(C(N)=O)N=C(c2ccc(OCCCO)cc2)O[C@@H]1c1ccccc1CN=[N+]=[N-]` came in with a composite z-score of 1.09.

Turning to `COC(=O)[C@@]1(Cc2ccc(OC)cc2)[C@H]2c3cc(C(=O)N4CCCC4)n(CCc4cc5ccccc5[nH]4)c3C[C@H]2CN1C(=O)c1ccccc1`, the composite z-score was determined as 1.64.

The molecule `COCCOC(=O)N1C(=O)[C@@]2(c3cc(C#Cc4ccc(OC)cc4)ccc31)[C@H](C(=O)NC[C@H](O)c1ccccc1)[C@H]1C(=O)O[C@H](c3ccccc3)[C@H](c3ccccc3)N1[C@@H]2c1ccc(O)cc1` returned a composite z-score of 0.139.

Turning to `C=CC[C@@]12N=C(c3ccc(OCCCO)cc3)O[C@@H]1c1ccccc1N(CCS(=O)(=O)c1ccccc1)C2=O`, the composite z-score was -0.183.

Regarding `C=CCN1C(=O)[C@]2(CC=C)N=C(c3ccc(OCCCO)cc3)O[C@@H]2c2ccccc21`, the composite z-score was found to be 0.945.

For `Cc1ccc(S[C@]2(C(=O)NCC(C)C)CC(=O)N(Cc3ccccc3Cl)[C@@H]2c2ccc(CO)cc2I)cc1`, the composite z-score came to 0.117.

Molecule `COc1ccccc1CN1C(=O)c2ccccc2[C@](Cc2ccccc2I)(C(=O)NC(C)C)[C@@H]1c1ccc(CO)cc1` gave a composite z-score of -0.132.

The molecule `CCOc1cc(C(O)C2C=CC3C(=O)N(C4CCCCC4)C(=O)C3N2Nc2ccc(OC)cc2)ccc1O` (stereo not given) returned a composite z-score of -0.0443.

In the case of `COCCOC(=O)N1C(=O)[C@@]2(c3cc(C#Cc4ccc(OC)cc4)ccc31)[C@H](C(=O)N1CCCCCCC1)[C@H]1C(=O)O[C@H](c3ccccc3)[C@H](c3ccccc3)N1[C@@H]2c1ccc(O)cc1`, the composite z-score is 1.12.

Molecule `C=C(C(=O)CC[C@H](OC(=O)c1cccnc1)c1ccc(CO)o1)C(C)C` showed a composite z-score of 0.0114.

With `COC(=O)[C@H](Cc1ccccc1)N1CC(/C=C/C2CC2)=C[C@@H]1[C@@H](O)Cc1ccccc1`, the composite z-score was 0.0175.

Consider `COC(=O)[C@@]1(Cc2ccc(OC)cc2)[C@H]2c3cc(C(=O)N(C)C)n(Cc4nc5ccccc5[nH]4)c3C[C@H]2CN1C(=O)c1ccccc1`, for which the composite z-score turned out to be 0.956.

`CN(C)C(=O)[C@]1(CCC(=O)OC(C)(C)C)N=C(c2ccc(OCCCO)cc2)O[C@@H]1c1ccccc1`: the composite z-score turned out to be 0.937.

`COCCOC(=O)N1C(=O)[C@@]2(c3cc(C#CC4(O)CCCCCC4)ccc31)[C@H](C(N)=O)[C@H]1C(=O)O[C@H](c3ccccc3)[C@H](c3ccccc3)N1[C@@H]2c1ccccc1OCCO` displayed a composite z-score of 0.919.

Molecule `Cc1ccc(S[C@]2(C(=O)NCC(F)(F)F)CC(=O)N(Cc3ccccc3)[C@@H]2c2ccc(CO)cc2)cc1` showed a composite z-score of 0.382.

Consider `COCCCNC(=O)[C@@]1(Sc2ccc(C)cc2)CC(=O)N(C2Cc3ccccc3C2)[C@@H]1c1ccc(CO)cc1I`, for which the composite z-score was found to be 0.59.

In turn, `C=CC[C@]1(C(=O)N(C)C)N=C(c2ccc(OCCCO)cc2)O[C@H]1c1ccccc1N=[N+]=[N-]` returned a composite z-score of 0.776.

On to `CCOC(=O)C1=CC[C@@H](c2ccccc2C(F)(F)F)N(S(=O)(=O)c2ccc(C)cc2)C1`, for which the composite z-score turned out to be 1.27.

On to `CC(C)C(O)C1C=CC2C(=O)N(C)C(=O)C2N1N(c1ccccc1)c1ccccc1` (stereo not given), for which the composite z-score is 0.185.

The molecule `CCOC(=O)C1=CC[C@@H](c2ccc([N+](=O)[O-])cc2)N(S(=O)(=O)c2ccc(C)cc2)[C@H]1c1ccccc1` showed a composite z-score of 0.291.

Take `[N-]=[N+]=NCc1ccccc1C[C@@]1(C(=O)N2CCCCC2)N=C(c2ccc(OCCCO)cc2)O[C@@H]1c1ccccc1N=[N+]=[N-]`: the composite z-score came out at 0.885.

`C=C(/C(=C/C[C@@H](OC(=O)c1ccncc1)c1ccccc1OCCO)c1cc(C(=O)OC)ccc1OC)C(C)C` showed a composite z-score of -0.223.

`COCCOC(=O)N1C(=O)[C@@]2(c3cc(C#CC4(O)CCCCCC4)ccc31)[C@H](C(N)=O)[C@H]1C(=O)O[C@H](c3ccccc3)[C@H](c3ccccc3)N1[C@@H]2c1ccc(O)cc1`: the composite z-score is -0.116.
